Experiments:
[1] = biological target: Sphingosine kinase 1 (Homo sapiens) (UniProt Q9NYA1); details: at 1 µM;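 note: mean SPHK1 inhibition value reported from the GSK PKIS kinase panel screen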
[2] = biological target: T1, Sphingosine kinase 2 (Homo sapiens) (UniProt Q9NRA0); details: at 0.1 µM
T1 sequence (whole entry): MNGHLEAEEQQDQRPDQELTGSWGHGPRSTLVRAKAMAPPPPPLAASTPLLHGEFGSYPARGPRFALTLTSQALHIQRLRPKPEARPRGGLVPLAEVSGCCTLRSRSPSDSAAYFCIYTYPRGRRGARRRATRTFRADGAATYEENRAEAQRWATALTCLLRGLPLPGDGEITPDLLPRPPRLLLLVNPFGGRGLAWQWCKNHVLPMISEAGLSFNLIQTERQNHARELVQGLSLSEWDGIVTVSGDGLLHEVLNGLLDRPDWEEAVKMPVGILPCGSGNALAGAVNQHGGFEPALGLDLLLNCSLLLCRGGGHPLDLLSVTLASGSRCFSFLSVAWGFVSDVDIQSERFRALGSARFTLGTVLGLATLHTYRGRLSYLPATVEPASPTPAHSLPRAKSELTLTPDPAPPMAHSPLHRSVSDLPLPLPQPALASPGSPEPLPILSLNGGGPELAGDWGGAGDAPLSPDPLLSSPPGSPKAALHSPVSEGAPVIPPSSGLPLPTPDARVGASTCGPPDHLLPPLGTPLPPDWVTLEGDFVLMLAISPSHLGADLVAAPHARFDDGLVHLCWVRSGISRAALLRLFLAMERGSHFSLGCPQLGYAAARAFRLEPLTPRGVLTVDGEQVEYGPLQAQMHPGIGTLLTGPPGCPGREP

[3] = biological target: T1, Sphingosine kinase 2 (Homo sapiens); details: at 1 µM
[4] = biological target: Casein kinase II subunit alpha (Homo sapiens) (UniProt P68400); details: at 0.1 µM
[5] = biological target: Casein kinase II subunit alpha (Homo sapiens) (UniProt P68400); details: at 1 µM
[6] = biological target: T2, Inhibitor of nuclear factor kappa-B kinase subunit alpha (Homo sapiens) (UniProt O15111); details: at 0.1 µM
T2 sequence (whole entry): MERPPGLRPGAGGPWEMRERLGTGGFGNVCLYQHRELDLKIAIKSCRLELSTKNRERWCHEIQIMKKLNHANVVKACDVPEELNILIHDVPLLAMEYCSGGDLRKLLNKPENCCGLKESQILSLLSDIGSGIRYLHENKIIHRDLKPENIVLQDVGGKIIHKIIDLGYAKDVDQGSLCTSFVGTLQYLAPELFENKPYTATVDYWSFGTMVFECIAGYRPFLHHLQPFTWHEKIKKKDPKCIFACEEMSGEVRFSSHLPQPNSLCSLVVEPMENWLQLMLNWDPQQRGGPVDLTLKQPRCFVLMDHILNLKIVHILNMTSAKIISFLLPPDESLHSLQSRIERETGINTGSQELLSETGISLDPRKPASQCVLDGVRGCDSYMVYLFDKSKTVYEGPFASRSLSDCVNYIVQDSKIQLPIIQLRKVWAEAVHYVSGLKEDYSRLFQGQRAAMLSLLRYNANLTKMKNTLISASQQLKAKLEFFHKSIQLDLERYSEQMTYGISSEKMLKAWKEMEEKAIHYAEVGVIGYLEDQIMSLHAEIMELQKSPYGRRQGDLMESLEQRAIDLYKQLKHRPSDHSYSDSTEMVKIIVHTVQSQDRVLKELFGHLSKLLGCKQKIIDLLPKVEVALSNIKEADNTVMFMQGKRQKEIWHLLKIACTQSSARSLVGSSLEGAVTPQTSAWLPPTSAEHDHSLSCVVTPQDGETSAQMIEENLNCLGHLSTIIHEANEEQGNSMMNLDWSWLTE

[7] = biological target: T2, Inhibitor of nuclear factor kappa-B kinase subunit alpha (Homo sapiens); details: at 1 µM
[8] = biological target: T3, Inhibitor of nuclear factor kappa-B kinase subunit beta (Homo sapiens) (UniProt O14920); details: at 0.1 µM
T3 sequence (whole entry): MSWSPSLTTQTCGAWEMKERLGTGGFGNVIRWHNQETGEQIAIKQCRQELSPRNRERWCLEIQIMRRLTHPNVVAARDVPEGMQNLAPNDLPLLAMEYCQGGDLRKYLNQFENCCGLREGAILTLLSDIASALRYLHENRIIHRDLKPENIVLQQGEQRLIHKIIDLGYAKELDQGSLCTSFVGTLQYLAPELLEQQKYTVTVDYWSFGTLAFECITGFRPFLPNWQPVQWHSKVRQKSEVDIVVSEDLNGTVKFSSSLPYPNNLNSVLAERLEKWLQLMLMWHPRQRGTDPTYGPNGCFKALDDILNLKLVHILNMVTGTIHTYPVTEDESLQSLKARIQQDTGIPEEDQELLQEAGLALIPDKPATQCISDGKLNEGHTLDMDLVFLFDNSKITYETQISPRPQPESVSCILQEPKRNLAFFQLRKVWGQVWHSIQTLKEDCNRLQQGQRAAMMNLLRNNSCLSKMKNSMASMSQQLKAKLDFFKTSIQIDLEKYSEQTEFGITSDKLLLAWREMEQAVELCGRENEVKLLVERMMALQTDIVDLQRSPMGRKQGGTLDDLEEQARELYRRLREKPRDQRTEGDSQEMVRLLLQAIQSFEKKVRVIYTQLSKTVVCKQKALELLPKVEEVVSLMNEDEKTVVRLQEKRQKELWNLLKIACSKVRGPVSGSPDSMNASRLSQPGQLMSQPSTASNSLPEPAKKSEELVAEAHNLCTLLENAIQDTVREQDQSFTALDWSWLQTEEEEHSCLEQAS

[9] = biological target: T3, Inhibitor of nuclear factor kappa-B kinase subunit beta (Homo sapiens); details: at 1 µM
[10] = biological target: T4, Inhibitor of nuclear factor kappa-B kinase subunit epsilon (Homo sapiens) (UniProt Q14164); details: at 0.1 µM
T4 sequence (whole entry): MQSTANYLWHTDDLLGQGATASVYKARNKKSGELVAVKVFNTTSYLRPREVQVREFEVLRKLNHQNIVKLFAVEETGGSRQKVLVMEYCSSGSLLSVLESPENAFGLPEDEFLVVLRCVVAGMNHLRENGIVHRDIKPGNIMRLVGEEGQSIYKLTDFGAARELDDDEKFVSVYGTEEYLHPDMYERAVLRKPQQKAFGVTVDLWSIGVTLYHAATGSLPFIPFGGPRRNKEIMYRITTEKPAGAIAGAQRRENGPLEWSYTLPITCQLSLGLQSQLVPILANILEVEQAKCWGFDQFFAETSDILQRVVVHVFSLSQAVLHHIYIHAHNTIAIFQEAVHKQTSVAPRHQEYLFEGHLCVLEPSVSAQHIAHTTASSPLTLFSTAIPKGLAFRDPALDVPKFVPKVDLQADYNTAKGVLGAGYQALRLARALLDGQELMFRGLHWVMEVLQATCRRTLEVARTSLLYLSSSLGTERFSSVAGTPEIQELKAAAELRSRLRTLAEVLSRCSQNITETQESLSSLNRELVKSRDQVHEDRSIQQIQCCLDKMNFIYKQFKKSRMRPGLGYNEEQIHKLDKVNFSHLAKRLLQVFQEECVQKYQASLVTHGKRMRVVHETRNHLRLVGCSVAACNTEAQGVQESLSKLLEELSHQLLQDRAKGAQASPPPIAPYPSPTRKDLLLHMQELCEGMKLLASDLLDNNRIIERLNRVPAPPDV

[11] = biological target: T4, Inhibitor of nuclear factor kappa-B kinase subunit epsilon (Homo sapiens); details: at 1 µM
[12] = biological target: T5, Serine/threonine-protein kinase Nek1 (Homo sapiens) (UniProt Q96PY6); details: at 0.1 µM
T5 sequence (whole entry): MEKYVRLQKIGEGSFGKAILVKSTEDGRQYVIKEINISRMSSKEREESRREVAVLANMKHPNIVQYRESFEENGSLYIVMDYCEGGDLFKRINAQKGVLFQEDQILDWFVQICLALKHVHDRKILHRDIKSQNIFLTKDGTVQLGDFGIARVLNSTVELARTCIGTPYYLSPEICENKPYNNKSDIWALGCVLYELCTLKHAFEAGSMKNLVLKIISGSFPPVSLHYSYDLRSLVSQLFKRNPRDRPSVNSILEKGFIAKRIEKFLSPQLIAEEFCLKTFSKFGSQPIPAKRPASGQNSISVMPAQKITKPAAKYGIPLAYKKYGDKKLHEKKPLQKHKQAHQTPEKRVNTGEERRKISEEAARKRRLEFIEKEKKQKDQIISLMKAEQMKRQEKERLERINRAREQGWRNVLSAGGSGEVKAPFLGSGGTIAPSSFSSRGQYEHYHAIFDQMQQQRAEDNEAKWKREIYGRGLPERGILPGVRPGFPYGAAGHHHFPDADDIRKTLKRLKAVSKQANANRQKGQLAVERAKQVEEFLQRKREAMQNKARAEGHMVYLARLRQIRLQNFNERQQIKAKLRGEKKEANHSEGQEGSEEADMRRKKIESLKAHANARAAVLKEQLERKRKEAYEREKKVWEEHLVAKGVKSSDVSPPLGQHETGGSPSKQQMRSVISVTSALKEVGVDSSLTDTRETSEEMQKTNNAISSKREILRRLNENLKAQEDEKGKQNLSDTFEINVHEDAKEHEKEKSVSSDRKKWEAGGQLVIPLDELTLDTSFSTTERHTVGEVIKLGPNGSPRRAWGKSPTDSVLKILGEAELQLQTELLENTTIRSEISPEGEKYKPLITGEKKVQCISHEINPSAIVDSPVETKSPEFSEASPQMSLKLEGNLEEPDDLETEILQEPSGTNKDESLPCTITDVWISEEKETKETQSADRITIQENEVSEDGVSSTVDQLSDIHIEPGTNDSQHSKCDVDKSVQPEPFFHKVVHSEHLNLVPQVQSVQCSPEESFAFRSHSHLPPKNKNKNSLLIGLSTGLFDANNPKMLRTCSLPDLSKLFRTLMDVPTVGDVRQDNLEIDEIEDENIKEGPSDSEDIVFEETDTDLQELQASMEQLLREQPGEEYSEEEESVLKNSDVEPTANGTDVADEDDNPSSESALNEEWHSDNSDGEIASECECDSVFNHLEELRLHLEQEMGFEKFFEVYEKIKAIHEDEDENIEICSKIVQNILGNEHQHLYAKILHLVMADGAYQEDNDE

[13] = biological target: T5, Serine/threonine-protein kinase Nek1 (Homo sapiens); details: at 1 µM
[14] = biological target: T6, Serine/threonine-protein kinase Nek2 (Homo sapiens) (UniProt P51955); details: at 0.1 µM
T6 sequence (whole entry): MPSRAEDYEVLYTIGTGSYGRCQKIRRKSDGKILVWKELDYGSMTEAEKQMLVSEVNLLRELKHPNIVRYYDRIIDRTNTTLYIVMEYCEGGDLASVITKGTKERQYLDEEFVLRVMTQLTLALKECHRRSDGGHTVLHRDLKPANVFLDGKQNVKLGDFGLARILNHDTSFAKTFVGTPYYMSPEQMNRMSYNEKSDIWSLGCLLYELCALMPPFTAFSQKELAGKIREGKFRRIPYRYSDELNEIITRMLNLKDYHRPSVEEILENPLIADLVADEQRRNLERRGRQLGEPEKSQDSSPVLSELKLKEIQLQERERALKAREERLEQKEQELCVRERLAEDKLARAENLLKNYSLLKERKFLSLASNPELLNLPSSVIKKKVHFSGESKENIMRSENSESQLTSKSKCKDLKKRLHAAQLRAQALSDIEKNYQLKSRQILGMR

[15] = biological target: T6, Serine/threonine-protein kinase Nek2 (Homo sapiens); details: at 1 µM
[16] = biological target: Serine/threonine-protein kinase Nek6 (Homo sapiens) (UniProt Q9HC98); details: at 0.1 µM
[17] = biological target: Serine/threonine-protein kinase Nek6 (Homo sapiens) (UniProt Q9HC98); details: at 1 µM
[18] = biological target: Serine/threonine-protein kinase Nek7 (Homo sapiens) (UniProt Q8TDX7); details: at 0.1 µM
[19] = biological target: Serine/threonine-protein kinase Nek7 (Homo sapiens) (UniProt Q8TDX7); details: at 1 µM
[20] = biological target: T7, Serine/threonine-protein kinase Nek9 (Homo sapiens) (UniProt Q8TD19); details: at 0.1 µM;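 note: reported value is the mean percent inhibition of NEK9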
T7 sequence (whole entry): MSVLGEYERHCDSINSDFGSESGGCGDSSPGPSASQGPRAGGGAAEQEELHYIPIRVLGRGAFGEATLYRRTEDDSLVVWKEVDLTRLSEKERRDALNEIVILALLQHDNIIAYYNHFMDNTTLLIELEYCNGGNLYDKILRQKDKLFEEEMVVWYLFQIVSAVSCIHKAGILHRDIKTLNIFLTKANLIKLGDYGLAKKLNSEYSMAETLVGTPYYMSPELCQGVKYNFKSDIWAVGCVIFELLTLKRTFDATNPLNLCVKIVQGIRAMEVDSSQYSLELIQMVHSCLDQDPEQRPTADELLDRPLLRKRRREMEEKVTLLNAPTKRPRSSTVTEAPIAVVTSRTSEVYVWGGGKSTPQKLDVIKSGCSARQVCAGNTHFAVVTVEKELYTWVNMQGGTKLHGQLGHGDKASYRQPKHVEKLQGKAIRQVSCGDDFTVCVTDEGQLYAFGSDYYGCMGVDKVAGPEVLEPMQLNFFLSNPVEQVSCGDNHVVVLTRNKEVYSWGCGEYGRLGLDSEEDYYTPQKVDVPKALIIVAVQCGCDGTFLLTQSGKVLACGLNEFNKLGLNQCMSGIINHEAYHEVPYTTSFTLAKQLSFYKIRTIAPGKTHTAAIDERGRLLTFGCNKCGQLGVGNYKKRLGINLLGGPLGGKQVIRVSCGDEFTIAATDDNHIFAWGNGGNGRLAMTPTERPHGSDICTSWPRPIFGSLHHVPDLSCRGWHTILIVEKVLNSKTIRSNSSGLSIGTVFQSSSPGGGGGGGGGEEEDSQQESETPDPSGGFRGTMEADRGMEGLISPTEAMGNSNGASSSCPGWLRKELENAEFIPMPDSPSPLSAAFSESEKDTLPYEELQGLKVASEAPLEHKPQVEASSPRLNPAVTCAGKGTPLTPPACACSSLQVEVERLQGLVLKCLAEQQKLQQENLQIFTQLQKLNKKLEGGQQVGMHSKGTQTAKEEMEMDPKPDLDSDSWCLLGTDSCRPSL

Chain of Casein kinase II subunit alpha (Homo sapiens) (P68400 whole entry, looked up): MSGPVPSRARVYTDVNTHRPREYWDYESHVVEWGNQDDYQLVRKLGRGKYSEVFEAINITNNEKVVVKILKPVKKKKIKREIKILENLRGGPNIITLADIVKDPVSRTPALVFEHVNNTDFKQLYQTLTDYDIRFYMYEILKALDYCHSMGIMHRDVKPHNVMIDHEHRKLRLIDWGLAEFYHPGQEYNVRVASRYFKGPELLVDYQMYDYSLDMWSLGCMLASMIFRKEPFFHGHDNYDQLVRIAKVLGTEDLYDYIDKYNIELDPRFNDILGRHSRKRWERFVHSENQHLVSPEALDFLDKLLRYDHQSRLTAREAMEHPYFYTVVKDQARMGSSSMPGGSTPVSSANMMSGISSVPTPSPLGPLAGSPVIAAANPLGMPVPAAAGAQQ
Chain of Serine/threonine-protein kinase Nek7 (Homo sapiens) (Q8TDX7 whole entry, looked up): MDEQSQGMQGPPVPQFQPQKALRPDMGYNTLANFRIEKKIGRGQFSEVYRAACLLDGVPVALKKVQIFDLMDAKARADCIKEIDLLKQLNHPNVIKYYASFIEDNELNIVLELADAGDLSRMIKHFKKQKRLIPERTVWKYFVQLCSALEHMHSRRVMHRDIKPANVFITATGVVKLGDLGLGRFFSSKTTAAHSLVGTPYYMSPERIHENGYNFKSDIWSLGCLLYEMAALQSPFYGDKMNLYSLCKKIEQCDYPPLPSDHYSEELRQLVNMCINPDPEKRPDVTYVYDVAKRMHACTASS
Chain of Serine/threonine-protein kinase Nek6 (Homo sapiens) (Q9HC98 whole entry): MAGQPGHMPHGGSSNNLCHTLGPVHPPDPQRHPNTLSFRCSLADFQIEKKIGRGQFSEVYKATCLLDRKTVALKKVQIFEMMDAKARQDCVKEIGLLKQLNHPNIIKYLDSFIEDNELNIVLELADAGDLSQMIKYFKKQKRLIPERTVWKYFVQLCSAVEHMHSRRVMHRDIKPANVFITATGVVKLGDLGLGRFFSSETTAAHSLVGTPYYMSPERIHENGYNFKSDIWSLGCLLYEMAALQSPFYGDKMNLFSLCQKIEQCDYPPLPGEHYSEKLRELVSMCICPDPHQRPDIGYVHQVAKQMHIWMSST
Chain of Sphingosine kinase 1 (Homo sapiens) (Q9NYA1 whole entry): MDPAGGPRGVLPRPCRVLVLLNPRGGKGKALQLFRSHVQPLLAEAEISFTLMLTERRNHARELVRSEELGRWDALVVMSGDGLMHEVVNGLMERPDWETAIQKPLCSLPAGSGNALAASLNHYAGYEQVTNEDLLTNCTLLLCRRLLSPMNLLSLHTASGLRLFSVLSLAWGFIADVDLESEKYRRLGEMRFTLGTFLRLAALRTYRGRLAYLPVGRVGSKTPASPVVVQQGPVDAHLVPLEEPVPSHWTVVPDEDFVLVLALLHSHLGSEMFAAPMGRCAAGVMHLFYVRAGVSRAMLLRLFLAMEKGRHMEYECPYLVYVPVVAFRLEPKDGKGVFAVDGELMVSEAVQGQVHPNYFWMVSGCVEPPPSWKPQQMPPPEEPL

Structure (SMILES) | inhibition [1] | inhibition [2] | inhibition [3] | inhibition [4] | inhibition [5] | inhibition [6] | inhibition [7] | inhibition [8] | inhibition [9] | inhibition [10] | inhibition [11] | inhibition [12] | inhibition [13] | inhibition [14] | inhibition [15] | inhibition [16] | inhibition [17] | inhibition [18] | inhibition [19] | inhibition [20]
Fc1ccc(-c2ncn(C3CCNCC3)c2-c2ccnc(Oc3ccc4c(c3)OCO4)n2)cc1 | -2.26% | -0.59% | 0% | 11.3% | 3.74% | 5% | 9.09% | 6.93% | 8.89% | 7.17% | 5.91% | 3.2% | 6.26% | 7.49% | 6.41% | 1.13% | 1.67% | 2.69% | 4.77% | 7.85%
O=C(Nc1n[nH]c2nc(-c3ccco3)ccc12)C1CC1 | -1.96% | 0.87% | -0.13% | 0.99% | -0.44% | 4.36% | -0.84% | -0.41% | -0.38% | -0.37% | -0.75% | 1.33% | 1.36% | -0.12% | 1.78% | 1.86% | -0.99% | 2.23% | 2.61% | 6.28%
